According to PubChem BioAssay AID602248 (The Scripps Research Institute Molecular Screening Center, 2012):
Among all 360,000 compounds or so, about 1,700 (0.47%) were called active. No stated cut-off is given here; in the data, active means activation above about 15%; inactive means the rest. This excerpt belongs to a sample that is enriched for actives.

Experiment: counter-screen for M1 agonists: effect in parental CHO-K1 cells (AID 602248);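 further: untransfected CHO-K1 host cells lacking M1 receptor as counterscreen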
Settings: Fluo-8 calcium fluorescence, at 3 µM, active compounds read high, scaled to maximal ATP response, vehicle zero

SMILES	activation
CC12CCC(=O)N1C(C(=O)Nc1ccc(F)c(F)c1F)CS2 (stereo not given)	1.59% (inactive)
Cc1ccc(N)cc1-n1c(C)ccc1C	0.3% (inactive)
CC(=O)NC(=S)Nc1ccc(NC(=S)NC(=O)c2ccc([N+](=O)[O-])cc2)cc1	24.5% (active)
Cc1ccc(S(=O)(=O)N(Cc2cc3ccccc3[nH]c2=O)CC2CCCO2)cc1 (stereo not given)	5.14% (inactive)
O=C(/C=C/c1c(F)cccc1Cl)Nc1nn[nH]n1	22% (active)
O=C(CCN1C(=O)COc2ccccc21)NCCCN1CCN(c2ccc(F)cc2)CC1	0.21% (inactive)
CCCCC(CC)CNC(=O)C(=O)C1C(=O)Nc2ccccc21 (stereo not given)	-0.65% (inactive)
C1CC1Cc1noc(CN2CCN(CC3CC3)CC2)n1	1.05% (inactive)
O=C(c1ccc(=O)oc1)N1CCC(C(O)(c2ccccc2)c2ccccc2)CC1	0.08% (inactive)
CCN1CCC(=NNC(=O)c2ccc(C)c([N+](=O)[O-])c2)CC1	0.82% (inactive)
COC(=O)c1cnc(Nc2cc(C)ccc2OC)c2ccccc12	1.12% (inactive)
CCCCC(=O)NNC(=S)NC(=O)C(c1ccccc1)c1ccccc1	86% (active)
CN(CCO)C(=O)c1nc[nH]c1C(=O)N(C)Cc1ccccc1	0.53% (inactive)
O=C(COc1ccc(F)cc1Br)NCC1COc2ccccc2O1 (stereo not given)	0.07% (inactive)
O=C(NCc1ccccc1)C1CCCN(c2nc3ccsc3c(=O)s2)C1 (stereo not given)	18.9% (active)
COc1ccc(-n2ncc3c2CC(C)(C)CC3NC(=O)CCc2c(C)nn(C)c2C)cc1 (stereo not given)	2.09% (inactive)
CCCC(C)C(=O)Nc1ccc(NC(C)=O)cc1 (stereo not given)	-0.01% (inactive)
Cn1c(N)cc(=O)n(C)c1=S	-0.09% (inactive)
COc1ccccc1N1CCN(C(=O)c2cn(-c3ccccc3)nc2-c2cccnc2)CC1	4.25% (inactive)
C[C@H](CO)N1C[C@H](C)[C@@H](CN(C)S(=O)(=O)c2ccc(Oc3ccccc3)cc2)OCc2cn(nn2)CCCC1=O	0.23% (inactive)
Clc1ccc(CSc2nnc([C@@H]3CCCN3)o2)cc1	0.78% (inactive)
COc1ccc(C(=O)NNC(=S)NC(=O)c2ccccc2)cc1	38.2% (active)
N#CC1(NC(=O)COC(=O)CCN=C2NS(=O)(=O)c3ccccc32)CCCCC1	1.21% (inactive)
Cc1ccccc1N/C(SCc1ccc(Cl)cc1)=C(/C#N)C(N)=O	0.43% (inactive)
CCOC(=O)N(Cc1ccccc1)C1CC1	0.45% (inactive)
C=CCN1C2CCCC1CC(NC(=S)Nc1cccc(OC)c1)C2 (stereo not given)	1.29% (inactive)
O=C(OCc1ccccc1)N1CCC2CC1c1ccc(-c3ccc4c(c3)OCO4)cc12 (stereo not given)	1.17% (inactive)

SMILES	activation
COc1ccc(CCNS(=O)(=O)c2ccc(Cl)s2)cc1OC	0.5% (inactive)
COc1cc(OC)cc(C(=O)NNC(=O)CCOc2ccccc2OC)c1	0.49% (inactive)
CC(=O)c1c(C)[nH]c(C(=O)COC(=O)CCOc2ccc(C)cc2)c1C	7.01% (inactive)
Cn1c2c(c(=O)n(C)c1=O)C(c1cccc([N+](=O)[O-])c1)Nc1ccccc1O2 (stereo not given)	0.17% (inactive)
O=C(CSc1ccc(Cl)cc1)NC1CC1	-0.25% (inactive)
Cc1nn(C)cc1N1C(=O)c2cccc3c(N)ccc(c23)C1=O	40.2% (active)
O=C(NCc1ccccc1)C1CCCN(S(=O)(=O)c2cccs2)C1 (stereo not given)	0.58% (inactive)
CN(C(=O)CN1C(=O)NC(C)(CCc2ccccc2)C1=O)c1ccccc1 (stereo not given)	1.76% (inactive)
CCNC(=O)N1CCN(S(=O)(=O)c2ccc3c(c2)OCCCO3)CC1	1.28% (inactive)
Cc1nc(NC(CC(C)C)C(=O)O)c2nc(C)oc2n1 (stereo not given)	-0.16% (inactive)
Cc1cccc(C2c3[nH]c4ccccc4c3CCN2C(=O)c2cc(-c3cccn3C)n[nH]2)n1 (stereo not given)	0.16% (inactive)
Cc1cc2nc3c(=O)n(Cc4ccccc4)c(=O)[nH]c3nc2cc1N	47.3% (active)
COc1ccc(C(=O)OCC(=O)c2ccc(C)c(S(=O)(=O)N3CCOCC3)c2)cc1OC	15.7% (active)
Cc1ccc(C)c(S(=O)(=O)N2CCN(c3ncnc4sccc34)CC2)c1	15.9% (active)
CCOC(=O)[C@]12CCC=C1N(Cc1cccc3ccccc13)C(=O)[C@H](CC(=O)NCc1cccc(C(F)(F)F)c1)C2	0.16% (inactive)
O=C(COC(=O)c1ccc(Cl)nc1)NCc1ccc2c(c1)OCO2	1.56% (inactive)
CCOC(=O)C(C)Sc1nnc(CSc2nc3nc(C)cc(C)n3n2)o1 (stereo not given)	1.72% (inactive)
Cc1oc2nc(SCC(=O)Nc3ccc(S(N)(=O)=O)cc3)nc(NC(=O)c3ccccc3)c2c1C	0.44% (inactive)
COc1ccc2c(c1)CCC/C2=N\OC(=O)c1ccccc1F	1.78% (inactive)
C(=N/N1CCN(c2ccccc2)CC1)/c1cccs1	0.31% (inactive)
O=C(CN1C(=O)CSC1=O)N1CCCC(Nc2ccc(F)cc2)C1 (stereo not given)	1.24% (inactive)
O=C(NCc1cn2ccsc2n1)Nc1cccc(Cl)c1	0.23% (inactive)
Cc1ccc(NC(=O)C(C)c2cccc(C(=O)c3ccccc3)c2)cc1 (stereo not given)	3.5% (inactive)
O=S1(=O)CC(N2CCN(CCO)CC2)CN1C1CCCC1 (stereo not given)	0.24% (inactive)
CCOC(=O)N1CCN(C(=O)c2ccc3c(c2)N(Cc2ccc(C)cc2)CCS3)CC1	1.01% (inactive)
Cc1ccc(C(=O)N/C(=C/c2ccco2)C(=O)NCCc2c[nH]c3ccccc23)cc1C	1.71% (inactive)
CC(C)CCN1C(=O)c2ccc(C(=O)Nc3cccc(S(N)(=O)=O)c3)cc2C1=O	1.4% (inactive)

SMILES	activation
CCOc1ccc(C(=O)NC2CCN(S(=O)(=O)CC)CC2)cc1	0.96% (inactive)
CC(C)C(=O)NCC(c1cccs1)S(=O)(=O)c1ccc(F)cc1 (stereo not given)	2.59% (inactive)
COC(=O)c1cc(C(=O)OCC(=O)Nc2cc(C)on2)cc([N+](=O)[O-])c1	0.23% (inactive)
COc1ccc(CCNC(=O)CSc2nnc3ccc(-c4ccncc4)nn23)cc1	0.28% (inactive)
COCCN1C(=O)C(=O)/C(=C(/O)c2ccc(S(=O)(=O)N3CCOCC3)cc2)C1c1ccc(OC)c(OC)c1 (stereo not given)	1.09% (inactive)
Fc1ccccc1CNC(=S)Nc1ccc(Cl)cc1	11.3% (inactive)
c1ccc(C(=NNc2nc3ccccc3s2)c2ccccn2)cc1	15.9% (active)
CC1(c2ccc(Cl)cc2)NC(=O)N(CC(=O)c2ccc3c(c2)OCO3)C1=O (stereo not given)	16.4% (active)
COc1cc(C(=O)NCc2ccc(-n3cccc3)cc2)cc(OC)c1OC	7.89% (inactive)
Cc1ccc(OCc2cc(C(=O)N(C)CCn3ccnc3C)no2)cc1C	3.36% (inactive)
COc1cccc(CNCCc2c[nH]c3ccccc23)c1OCc1ccccc1F	23.3% (active)
CN(C(=O)COC(=O)c1ccc(Br)o1)c1c(N)n(Cc2ccccc2)c(=O)[nH]c1=O	2.4% (inactive)
CCSCc1nc(N)nc(NCCc2ccccc2)n1	15.5% (active)
COC(=O)[C@]12CCCCC=C1N(CCC1=CCCCC1)C(=O)[C@H](CC(=O)N1CCSCC1)C2	2.39% (inactive)
O=C(Nc1ncc([N+](=O)[O-])s1)C1COc2ccccc2O1 (stereo not given)	15.9% (active)
Cn1nnc(NC(=S)NC(=O)c2ccccc2)n1	0.43% (inactive)
COc1ccc(NC(=O)c2sc(N3CCOCC3)nc2-c2ccccc2)c(OC)c1	1.26% (inactive)
COc1ccc(Cl)cc1NC(=O)CN(C)Cc1ccc(OC)c(OC)c1	6.25% (inactive)
COc1ccc(CN2C(=O)C(CC(=O)NC3CCCCC3)CC(C(=O)N3CCOCC3)=C2C)cc1 (stereo not given)	0.65% (inactive)
O=C(COc1ccccc1[N+](=O)[O-])NC1CC1	1.25% (inactive)
c1ccc2c(c1)nnn2-c1ccncc1	0.33% (inactive)
CC(=O)Nc1ccc(NC(=S)NC(=O)c2ccc([N+](=O)[O-])c(C)c2)cc1	1.35% (inactive)
O=C(CSc1nnc(CN2CCCC2)n1-c1ccc(F)cc1)c1ccc2c(c1)OCO2	1.52% (inactive)
Oc1ccccc1N1CCN(c2ncnc3sc(-c4ccccc4)cc23)CC1	18.6% (active)
CC1C(=O)C(C)C(c2ccc(O)cc2)NC1c1ccc(O)cc1 (stereo not given)	4.02% (inactive)
Cc1ccc2oc(=O)ccc2c1	0.97% (inactive)
